# High-throughput results from PubChem.
# An excerpt weighted towards active compounds, which were near 0.89% of everything screened.
# CBFb-RUNX1 inh: blocks binding between human CBF-beta and RUNX1 | Q01196+Q13951 | AlphaScreen CBFb-His/RUNX1-biotin binding, biochemical | Potency, µM (top dose mostly 59.8 µM), for inactives: at the highest dose activity, negative = inhibition, hits mostly inhibitors | 230,000 tested, under 10 active | AID 1477; also: % of control where 0% means no effect
#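 CBF-beta (His) and RUNX1 (biotin), 30 nM each; 20 min preassociation; + compound, 15 min; + beads 50 ng each (Ni, streptavidin), 90 min; RT; AlphaScreen read.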
# MBNL1 CUG block: inhibitors of human MBNL1 binding to CUG repeat RNA. Q9NR56. TR-FRET MBNL1-His/biotin-(CUG)12 binding, 665/545 ratio. Potency, µM (titrated, usually from 57.5 µM), inactives show top-dose activity change, negative = inhibition, actives largely listed as inhibitors. 280,000 compounds, 0.036% hits. AID 2675; active = well fitted inhibition curve with a large enough effect in the signal ratio, with a control signal flat, not every such curve was filed as active; inconclusive = small, poorly fitted or top-dose-only effect, or effect the other way, or a change in a side signal; inactive = no such curve, though single readings can be large or run the other way; the % refers to the signal ratio; also: potency is read from the fitted curve at half-maximal effect; % is scaled to controls: 0 for no effect and ±100 for the full control effect
#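 Ratiometric TR-FRET (665 over 545 nm, excitation 340 nm) tracks disruption of MBNL1-His/biotin-(CUG)12 complex after 60 min at room temperature, with compounds at 92 nM to 58 uM final.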
# Six1-Eya2 inh: inhibitors of human Six1/Eya2 interaction; AlphaScreen GST-Six1/His-Eya2 binding, biochemical; hits give low values; activity change, % (test concentration not listed); 360,000 compounds, 0.56% hits; AID 651725; in the data active = activity change below about -65%; inconclusive = mostly about -30% to -63%; also: % is scaled to controls: 0 for no effect and ±100 for the full control effect
# Target sequence (O00167 whole entry, looked up): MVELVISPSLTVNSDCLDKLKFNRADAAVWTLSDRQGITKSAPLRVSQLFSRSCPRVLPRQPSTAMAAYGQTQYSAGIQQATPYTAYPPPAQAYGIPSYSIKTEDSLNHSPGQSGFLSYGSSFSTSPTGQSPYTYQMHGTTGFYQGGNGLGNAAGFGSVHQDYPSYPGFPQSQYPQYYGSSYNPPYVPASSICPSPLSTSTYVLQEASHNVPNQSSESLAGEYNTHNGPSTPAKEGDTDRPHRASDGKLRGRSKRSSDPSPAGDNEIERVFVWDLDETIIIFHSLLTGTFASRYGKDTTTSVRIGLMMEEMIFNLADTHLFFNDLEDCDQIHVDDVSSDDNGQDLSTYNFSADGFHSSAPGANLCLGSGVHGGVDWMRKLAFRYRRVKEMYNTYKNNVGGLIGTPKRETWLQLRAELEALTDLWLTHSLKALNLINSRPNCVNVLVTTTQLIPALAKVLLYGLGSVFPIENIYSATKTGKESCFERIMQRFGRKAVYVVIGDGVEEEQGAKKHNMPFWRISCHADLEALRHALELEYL
# Target sequence (Q15475 whole entry, looked up): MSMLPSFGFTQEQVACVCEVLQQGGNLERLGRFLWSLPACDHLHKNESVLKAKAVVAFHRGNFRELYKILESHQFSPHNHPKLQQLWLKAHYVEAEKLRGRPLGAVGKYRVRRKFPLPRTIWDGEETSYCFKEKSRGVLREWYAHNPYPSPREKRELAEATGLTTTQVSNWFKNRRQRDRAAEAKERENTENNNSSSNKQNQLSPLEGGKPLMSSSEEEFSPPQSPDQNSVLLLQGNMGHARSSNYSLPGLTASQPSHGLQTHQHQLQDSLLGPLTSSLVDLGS
#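 Six1/Eya2 binding was read as AlphaScreen signal after compounds were pinned into GST-Six1 plus His-tagged Eya2 (5X stock 250/500 nM) in pH 8.0 Tris/NaCl/TCEP buffer, beads added, then incubated 1 h, 37 C, dark.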
# CtBP-E1A inh: inhibitors of CtBP/E1A interaction. AlphaScreen GST-E1A/His-CtBP binding, 1536-well; hits give low values. activity change, % (no concentration beside the values). 340,000 compounds, 0.49% hits; in the data active = activity change below about -65%; inconclusive = mostly about -30% to -63%; also: % is scaled to controls: 0 for no effect and ±100 for the full control effect
#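 AlphaScreen with 125 nM GST-E1A and 125 nM His-CtBP (5X stocks) in Tris pH 8.0, 300 mM NaCl, BSA, Tween 20, TCEP. Compounds preincubated 2 h at 37 deg C, then glutathione donor/nickel acceptor beads added for 1 h at 37 deg C in dark.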
# Eya2 inh: blocks the phosphatase activity of human Eya2 | 330,000 compounds, 0.006% hits | recombinant Eya2, OMFP fluorescence dephosphorylation (OMFP is methylfluorescein phosphate) | Potency, µM (series often up to 76.9 µM), for the others: top-dose activity, negative = inhibition, hits mostly inhibitors | O00167; also: potency is read from the fitted curve at half-maximal effect; % is scaled to controls: 0 for no effect and ±100 for the full control effect
#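 Eya2 protein (added as 0.2 uM solution) was preincubated with compound for 10 min at ambient temperature in 50 mM HEPES pH 7.5, 50 mM NaCl, 5 uM MgCl2, 0.05% BSA, 1 mM DTT. OMFP (added at 50 uM) then reacted 10 min; fluorescence read at 485/525 nm.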
# L3MBTL1 inh: blocks human L3MBTL1 | Q9Y468 | AlphaScreen L3MBTL1–H3K9me1 peptide binding | Potency, µM (titrated, usually from 57.1 µM), without a hit: at the highest dose activity, negative = inhibition, usual class: inhibitors | 230,000 compounds, 0.66% hits | AID 485360; also: potency is read from the fitted curve at half-maximal effect; % is scaled to controls: 0 for no effect and ±100 for the full control effect; nearly all actives have a fitted effect of over 60% in size
#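 L3MBTL1 (50 nM) pre-complexed 30 min with biotinylated H3(1-15)K9me1 peptide (75 nM), then compounds added for 30 min at room temperature; AlphaScreen streptavidin donor/nickel chelate acceptor beads (10 ug/mL final) read after 30 min dark incubation.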
# * hit, by the source's call; ? = inconclusive; / = no result given; [ ] = dose if it differs, or a comment. Unless noted, calls follow the shape of the dose curve; as a rule, active = well fitted curve in the direction sought with a large enough effect; inconclusive = small, poorly fitted or top-dose-only effect, or another doubt; inactive = no such curve, though single readings can be large; an effect the other way counts as inactive or inconclusive.
SMILES,CBFb-RUNX1 inh,MBNL1 CUG block,Six1-Eya2 inh,CtBP-E1A inh,Eya2 inh,L3MBTL1 inh
COC(=O)CCCCC1SCC2NC(=O)NC21O (stereo not drawn),/,0.71µM*,8,-7,-1%,/
CCOC(=O)C1CCN(c2nc(N)c3c(N)nc(SCC(=O)O)cc3c2C#N)CC1,-28%,/,-29,?,9%,25µM*
Cc1ccc(-c2[nH]ncc2/C=N/n2c(COc3ccccc3)nc3ccccc3c2=O)cc1,?,-3%,-1,-1,4%,2%
O=C(NCc1ccccc1)C(CCc1ccccc1)n1c(=O)c(-c2ccccc2)nc2ccccc21 (stereo not drawn),/,/,23,0,/,/
C(=N\Nc1nc2ccccc2[nH]1)/c1cccc2cccnc12,?,/,-84*,/,-4%,?
CC1OC(COCc2ccccc2)Cc2[nH][nH]c(=O)c21 (stereo not drawn),/,/,-4,-3,/,/
O=C(C[n+]1ccccc1)Nc1c(Cl)cc(Cl)cc1Cl,0%,?,1,0,2%,11µM*
CC1OC(OCC2OC(Oc3cc(O)c4c(c3)OC(c3ccc(O)cc3)CC4=O)C(O)C(O)C2O)C(O)C(O)C1O (stereo not drawn),22%,/,/,/,/,/
O=C(/C(=N/N=C/c1ccc(O)c(O)c1O)c1ccccc1)c1ccccc1,-3%,-20%,-25,-10,-3%,20µM*
O=[N+]([O-])c1ccccc1S(=O)(=O)N1CCSCC1,/,/,5,-3,11%,3%
Cc1ccc(S(=O)(=O)/N=C2\C=C(Nc3cccc(C(=O)O)c3)C(=O)c3ccccc32)c(C)c1,/,?,?,-82*,-14%,/
O=C(COC(=O)c1cc(Br)ccc1O)Nc1cccnc1Cl,/,/,-10,2,5%,0%
Oc1ccc(O)c(C=NNC(=S)NC2CC3CC2C2C=CCC32)c1 (stereo not drawn),/,/,?,-9,/,/
Cc1nc2ccccc2c(=O)n1NC(=O)c1ccccc1Br,/,-2%,8,-3,-12%,/
O=C(c1cccc(S(=O)(=O)Nc2ccc(F)cc2)c1)N1CCC1,/,/,-3,-3,0%,?
CC1(C)Oc2ccc3ccc(=O)oc3c2/C(=C/NNC(N)=S)C1=O,/,?,-25,-29,4%,/
O=C(Nc1ccc2c(c1)nc1n2CCN(Cc2ccccc2)C1)c1cccs1,-6%,0%,-80*,-87*,4%,/
C(=NNc1nnn(Cc2ccccc2)n1)c1ccccc1,/,/,-1,5,/,/
COc1cc(/C=C/C(=O)Nc2ccc3nc4n(c(=O)c3c2)CCCC4)cc(OC)c1OC,-2%,?,-85*,?,-5%,/
CCNC(=S)N=Nc1c(O)[nH]c2ccc([N+](=O)[O-])cc12,-8%,/,-84*,-87*,3%,-23%
COCCN1CN(S(=O)(=O)c2ccc(Cl)cc2)c2nc3ccccc3nc21,-2%,5%,-8,-1,-6%,-7%
Cc1cccc(NC(=O)c2ccc3nccnc3c2)c1C,/,?,5,-8,-3%,/
O=C(N/N=C(\c1ccccc1)c1ccccn1)c1cccc([N+](=O)[O-])c1,?,?,-91*,/,-6%,/
CC(C)(C)C1CCC(=NOC(=O)c2ccc(F)cc2)CC1 (stereo not drawn),-4%,2%,8,2,1%,0%
Cc1noc(NS(=O)(=O)c2ccc(NC(=O)CSc3nnc4c(n3)[nH]c3ccccc34)cc2)c1C,-5%,/,-88*,-90*,0%,-6%
SMILES,CBFb-RUNX1 inh,MBNL1 CUG block,Six1-Eya2 inh,CtBP-E1A inh,Eya2 inh,L3MBTL1 inh
COc1cccc(/C=N/NC(=O)Cn2ccnc2C)c1,6%,-2%,-1,5,-8%,-1%
Cc1cc(NC(=O)c2cc([N+](=O)[O-])cc([N+](=O)[O-])c2)n(-c2ccccc2)n1,-7%,?,-1,0,-4%,-2%
Cc1cc(S(=O)(=O)N2c3ccc(F)cc3CCC2C)ccc1-n1cnnn1 (stereo not drawn),/,1%,6,-8,-1%,/
Cc1nc2ccc(C(=O)c3ccccc3)cc2[nH]1,6%,1%,-6,5,21%,1%
Cn1cccc1/C=C1\SC(=S)N(NC(=O)c2ccccc2Cl)C1=O,-3%,?,-72*,?,-13%,-10%
O=C(NC1(Cc2ccccc2)CCN(CCc2cccs2)C1=O)c1ccccc1 (stereo not drawn),/,/,-5,6,-5%,-2%
C#CCCOC(=O)N1C2=NC(C(=O)OC)=C(C(=O)OC)[C@@H]3N(CC#CC)c4ccccc4[C@]23C[C@H]1C(=O)OC,-3%[13.1 µM],/,/,/,/,/
CCC(=O)NC(c1ccco1)c1cc(Cl)c2cccnc2c1O (stereo not drawn),?,1%,-80*,-90*,7%,-28%
CCOC(=O)c1ccc2c(c1)C1C=CCC1C(C(=O)O)N2 (stereo not drawn),/,?,/,/,13%,3.2µM*
O=c1c2ccccc2nc2c3ccccc3c(NCCO)nn12,7%,-1%,-69*,-71*,17%,1%
O=S(=O)(Cc1ccccc1)C(CCCc1ccccc1)S(=O)(=O)Cc1ccccc1,/,/,5,10,/,/
C/C(CCc1ccc2c(c1)OCO2)=N\NC(=O)c1ccccc1,5%,10%,9,3,7%,1%
Cc1c(C(=O)Oc2cccc3cccnc23)cccc1[N+](=O)[O-],-17%,5%,-88*,2,0%,/
CCOc1cccc(-c2nn3c(-c4cc(C)[nH]n4)nnc3s2)c1,-5%,1%,?,-71*,4%,-3%
CCOC(=O)C1CCN(C(=O)Nc2ccc3nc(-c4ccco4)c(-c4ccco4)nc3c2)CC1,?,?,?,-26,13%,3.5µM*
COc1cc2[nH]c(=S)nc(NCc3ccc(C)cc3)c2cc1OC,/,13%,-74*,/,-6%,/
COC(=O)CCCC[C@H]1SC[C@H]2NC(=O)N[C@]21O,-26%,0.32µM*,/,/,14%,2.2µM*
Cc1ccc(CNS(=O)(=O)c2ccc(Cl)s2)cc1,/,/,12,-4,/,/
COc1ccc2[nH]c3c(N4CCN(Cc5ccc6c(c5)OCO6)CC4)ncnc3c2c1,-5%,-16%,-65*,?,-2%,-4%
COc1cc2ccnc(C=O)c2cc1OC,/,/,?,0,/,/
Cc1cccc(N=Nc2ccc(O)c3ncccc23)c1,-3%,0%,-84*,-79*,-3%,20µM*
O=C(N/N=C(\c1ccccc1)c1cccnc1)c1cccc(F)c1,/,34%,-80*,-3,-6%,/
Oc1ccccc1C=NNC(=S)NC1CC2C=CC1C2 (stereo not drawn),/,/,-77*,?,/,/
CCCCn1c(N)c(N(CC(C)C)C(=O)C2CCN(c3ncnc4sc(C)c(C)c34)CC2)c(=O)[nH]c1=O,/,/,-4,13,-25%,-1%
